Laboratory results reported in the supplement of paper PMC6555819.

Tested on: PPARg:RXRa 90nM:30nM, anti-RXR (NR concentration 90 nM, RXRa partner concentration 30 nM)
Assay: PBM binding z-score (relative to random genomic background probes); higher = stronger binding; sequences stand for … in GC…GCGATTGACAGCGTAGAATGAAGG
Summary of the method: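 Antibodies against each partner of ligand-free nuclear receptor dimers (one per run) detected binding on custom Agilent 4×180K protein-binding microarrays after 1 h incubation. The double-stranded probes had 34-nt variable regions carrying direct-repeat seeds, single-nucleotide variants, half-site ablations and random human genomic background sequences. Binding z-scores, from regression-normalized fluorescence, use the random background probes as reference.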

Going from CTATGTAGGGTAAGGGGGTCATTCAGTTTGAAAG to TCGAGAAGGTTACGGGGGCATTCAGGGATGAAGA, the PBM binding z-score falls from 7.42 to 5.29.

Going from TCGAGTAGGTTACGGGGGTATTCAGGGATGAAGA to CCGAGTAGGTTACGAGGGGGCATTTAGTGCGAAT, the PBM binding z-score falls from 3.61 to 2.89.

Compared with TCGAGTAGGTTACAGGGGCATTCAGGGATGAAGA, CCGAGTAGGTTACGACGGGGCATTCAGTGCGAAT is lower in PBM binding z-score: 2.71 for the first, 0.19 for the second.

Compared with CCGAGTAGGTTACGAGGGGGCATGCAGTGCGAAT, CTATGCAGGTTAAGGGGGTCATTCAGTTTGAAAG is higher in PBM binding z-score: 2.32 for the first, 5.29 for the second.

Going from TCGAGTAGGGTACGGGGGCATTCAGGGATGAAGA to CCGAGTAGGTTACGAGCGGGCATTCAGTGCGAAT, the PBM binding z-score falls from 3.84 to 0.27.

First: CCGAGTAGGTTACGAGGGGGCCTTCAGTGCGAAT
Second: TCGAGTAGGTTAGGGGGGCATTCAGGGATGAAGA
The PBM binding z-score of the first is lower: 1.8 for the first, 5.01 for the second.

Going from CTATGTAGGTTAAGGGGTTCATTCAGTTTGAAAG to CTATGTAGGTTAAGGGGGTCAATCAGTTTGAAAG, the PBM binding z-score rises from 6.09 to 7.66.

First: CCGAGTAGGTTACGAGGGGGCATTCACTGCGAAT
Second: TCGAGTAGGTTACGGGGGCATTCCGGGATGAAGA
The PBM binding z-score of the first is lower: 2.85 for the first, 4.91 for the second.

Compared with CTATGTAGTTTAAGGGGGTCATTCAGTTTGAAAG, CCGAGTAGGTTACGAGGGGGCAATCAGTGCGAAT is lower in PBM binding z-score: 4.56 for the first, 2.21 for the second.

Going from CTAGGTAGGTTAAGGGGGTCATTCAGTTTGAAAG to CTATGTATGTTAAGGGGGTCATTCAGTTTGAAAG, the PBM binding z-score falls from 5.95 to 5.84.

Compared with CCGAGTAGATTACGAGGGGGCATTCAGTGCGAAT, CCGAGTAGGTTACGAGGGGGCACTCAGTGCGAAT is higher in PBM binding z-score: 0.742 for the first, 2.12 for the second.
